# Experimental data as given in ChEMBL document CHEMBL1961873, “Compounds: GSK PKIS; Assays: Nanosyn kinase panel” (2012).
# Assays:
# [1] = target: T1, Inhibitor of nuclear factor kappa-B kinase subunit epsilon (Homo sapiens) (UniProt Q14164); settings: at 1 µM;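 further: reported values are averaged percent inhibition figures against human IKKε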
# T1 sequence (whole entry): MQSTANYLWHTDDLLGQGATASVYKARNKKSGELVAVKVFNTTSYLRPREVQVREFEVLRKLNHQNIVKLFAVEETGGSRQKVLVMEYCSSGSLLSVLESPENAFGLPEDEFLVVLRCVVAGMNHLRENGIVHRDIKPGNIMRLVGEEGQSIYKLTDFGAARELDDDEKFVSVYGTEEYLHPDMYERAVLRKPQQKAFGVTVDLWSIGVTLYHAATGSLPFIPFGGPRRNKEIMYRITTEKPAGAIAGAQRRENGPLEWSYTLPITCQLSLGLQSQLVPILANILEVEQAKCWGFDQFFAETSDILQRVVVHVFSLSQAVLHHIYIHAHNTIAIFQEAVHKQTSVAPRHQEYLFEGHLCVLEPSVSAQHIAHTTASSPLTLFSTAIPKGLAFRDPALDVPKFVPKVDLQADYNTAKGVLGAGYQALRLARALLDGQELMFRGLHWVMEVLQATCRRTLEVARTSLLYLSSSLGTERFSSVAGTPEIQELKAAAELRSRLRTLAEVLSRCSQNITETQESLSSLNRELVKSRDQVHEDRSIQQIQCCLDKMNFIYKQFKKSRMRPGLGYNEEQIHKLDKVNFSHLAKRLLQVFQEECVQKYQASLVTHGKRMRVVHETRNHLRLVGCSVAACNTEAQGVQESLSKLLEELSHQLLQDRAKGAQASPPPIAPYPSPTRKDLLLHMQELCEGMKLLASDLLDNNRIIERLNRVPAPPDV
# [2] = target: T2, Serine/threonine-protein kinase Nek1 (Homo sapiens) (UniProt Q96PY6); settings: at 0.1 µM
# T2 sequence (whole entry): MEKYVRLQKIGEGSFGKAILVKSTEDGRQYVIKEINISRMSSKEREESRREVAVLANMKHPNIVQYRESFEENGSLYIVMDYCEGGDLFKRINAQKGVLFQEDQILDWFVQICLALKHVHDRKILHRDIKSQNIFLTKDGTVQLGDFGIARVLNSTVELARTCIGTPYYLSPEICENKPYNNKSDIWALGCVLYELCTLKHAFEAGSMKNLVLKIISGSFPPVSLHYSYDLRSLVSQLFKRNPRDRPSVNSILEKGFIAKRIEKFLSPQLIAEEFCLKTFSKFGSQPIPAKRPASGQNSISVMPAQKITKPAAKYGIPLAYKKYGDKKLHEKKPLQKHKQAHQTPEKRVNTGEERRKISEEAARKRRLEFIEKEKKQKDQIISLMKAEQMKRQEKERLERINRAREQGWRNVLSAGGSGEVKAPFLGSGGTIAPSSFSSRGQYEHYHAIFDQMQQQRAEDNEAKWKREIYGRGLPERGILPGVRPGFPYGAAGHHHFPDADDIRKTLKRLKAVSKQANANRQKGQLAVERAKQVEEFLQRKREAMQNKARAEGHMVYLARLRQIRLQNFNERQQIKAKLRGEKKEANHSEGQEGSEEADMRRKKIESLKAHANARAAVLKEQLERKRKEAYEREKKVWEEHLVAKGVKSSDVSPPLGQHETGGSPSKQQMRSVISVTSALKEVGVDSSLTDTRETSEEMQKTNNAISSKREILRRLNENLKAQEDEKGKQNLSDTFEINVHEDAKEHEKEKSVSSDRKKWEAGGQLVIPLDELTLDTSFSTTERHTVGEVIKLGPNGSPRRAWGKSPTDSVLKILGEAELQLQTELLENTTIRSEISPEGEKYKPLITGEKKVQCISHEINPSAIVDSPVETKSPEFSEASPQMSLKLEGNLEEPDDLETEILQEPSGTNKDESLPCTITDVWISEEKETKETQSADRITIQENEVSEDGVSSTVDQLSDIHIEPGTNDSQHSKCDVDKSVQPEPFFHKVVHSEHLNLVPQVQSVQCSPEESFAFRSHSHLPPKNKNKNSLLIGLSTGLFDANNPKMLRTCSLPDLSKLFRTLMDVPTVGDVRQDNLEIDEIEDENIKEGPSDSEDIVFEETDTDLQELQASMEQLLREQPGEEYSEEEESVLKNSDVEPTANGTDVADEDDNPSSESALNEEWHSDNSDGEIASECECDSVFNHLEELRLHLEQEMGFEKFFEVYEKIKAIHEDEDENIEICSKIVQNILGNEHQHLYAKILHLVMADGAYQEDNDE
# [3] = target: T2, Serine/threonine-protein kinase Nek1 (Homo sapiens); settings: at 1 µM
# [4] = target: T3, Serine/threonine-protein kinase Nek2 (Homo sapiens) (UniProt P51955); settings: at 0.1 µM
# T3 sequence (whole entry): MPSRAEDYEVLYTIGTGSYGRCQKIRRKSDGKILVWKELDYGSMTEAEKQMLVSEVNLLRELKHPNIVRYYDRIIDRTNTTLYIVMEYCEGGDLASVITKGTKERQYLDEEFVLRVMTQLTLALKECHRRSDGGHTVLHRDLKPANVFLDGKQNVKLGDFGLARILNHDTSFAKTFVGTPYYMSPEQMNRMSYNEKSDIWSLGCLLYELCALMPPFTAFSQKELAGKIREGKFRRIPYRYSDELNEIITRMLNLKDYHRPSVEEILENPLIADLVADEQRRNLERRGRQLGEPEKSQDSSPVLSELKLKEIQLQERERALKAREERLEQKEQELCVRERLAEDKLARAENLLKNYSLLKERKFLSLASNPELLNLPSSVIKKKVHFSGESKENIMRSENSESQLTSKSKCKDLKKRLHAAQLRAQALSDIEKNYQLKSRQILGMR
# [5] = target: T3, Serine/threonine-protein kinase Nek2 (Homo sapiens); settings: at 1 µM
# [6] = target: Serine/threonine-protein kinase Nek6 (Homo sapiens) (UniProt Q9HC98); settings: at 0.1 µM
# Sequence of Serine/threonine-protein kinase Nek6 (Homo sapiens) (Q9HC98 whole entry): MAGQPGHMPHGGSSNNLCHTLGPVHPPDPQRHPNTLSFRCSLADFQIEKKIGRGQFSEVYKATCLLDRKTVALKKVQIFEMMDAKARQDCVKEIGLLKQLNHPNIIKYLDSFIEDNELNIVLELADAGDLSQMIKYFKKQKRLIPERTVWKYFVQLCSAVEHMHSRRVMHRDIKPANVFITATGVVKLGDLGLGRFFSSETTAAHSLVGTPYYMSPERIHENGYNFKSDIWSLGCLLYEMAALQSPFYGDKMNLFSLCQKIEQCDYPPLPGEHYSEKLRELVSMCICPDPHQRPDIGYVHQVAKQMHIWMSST
# [7] = target: Serine/threonine-protein kinase Nek6 (Homo sapiens) (UniProt Q9HC98); settings: at 1 µM
# [8] = target: Serine/threonine-protein kinase Nek7 (Homo sapiens) (UniProt Q8TDX7); settings: at 0.1 µM
# Sequence of Serine/threonine-protein kinase Nek7 (Homo sapiens) (Q8TDX7 whole entry, looked up): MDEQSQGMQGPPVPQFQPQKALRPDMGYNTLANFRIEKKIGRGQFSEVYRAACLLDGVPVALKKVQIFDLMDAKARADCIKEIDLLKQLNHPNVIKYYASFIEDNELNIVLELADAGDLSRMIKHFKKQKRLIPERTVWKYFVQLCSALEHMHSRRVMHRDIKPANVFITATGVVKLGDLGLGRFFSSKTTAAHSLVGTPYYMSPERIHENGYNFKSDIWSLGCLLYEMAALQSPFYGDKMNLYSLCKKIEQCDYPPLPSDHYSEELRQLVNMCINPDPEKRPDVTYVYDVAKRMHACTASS
# [9] = target: Serine/threonine-protein kinase Nek7 (Homo sapiens) (UniProt Q8TDX7); settings: at 1 µM
# [10] = target: T4, Serine/threonine-protein kinase Nek9 (Homo sapiens) (UniProt Q8TD19); settings: at 0.1 µM
# T4 sequence (whole entry): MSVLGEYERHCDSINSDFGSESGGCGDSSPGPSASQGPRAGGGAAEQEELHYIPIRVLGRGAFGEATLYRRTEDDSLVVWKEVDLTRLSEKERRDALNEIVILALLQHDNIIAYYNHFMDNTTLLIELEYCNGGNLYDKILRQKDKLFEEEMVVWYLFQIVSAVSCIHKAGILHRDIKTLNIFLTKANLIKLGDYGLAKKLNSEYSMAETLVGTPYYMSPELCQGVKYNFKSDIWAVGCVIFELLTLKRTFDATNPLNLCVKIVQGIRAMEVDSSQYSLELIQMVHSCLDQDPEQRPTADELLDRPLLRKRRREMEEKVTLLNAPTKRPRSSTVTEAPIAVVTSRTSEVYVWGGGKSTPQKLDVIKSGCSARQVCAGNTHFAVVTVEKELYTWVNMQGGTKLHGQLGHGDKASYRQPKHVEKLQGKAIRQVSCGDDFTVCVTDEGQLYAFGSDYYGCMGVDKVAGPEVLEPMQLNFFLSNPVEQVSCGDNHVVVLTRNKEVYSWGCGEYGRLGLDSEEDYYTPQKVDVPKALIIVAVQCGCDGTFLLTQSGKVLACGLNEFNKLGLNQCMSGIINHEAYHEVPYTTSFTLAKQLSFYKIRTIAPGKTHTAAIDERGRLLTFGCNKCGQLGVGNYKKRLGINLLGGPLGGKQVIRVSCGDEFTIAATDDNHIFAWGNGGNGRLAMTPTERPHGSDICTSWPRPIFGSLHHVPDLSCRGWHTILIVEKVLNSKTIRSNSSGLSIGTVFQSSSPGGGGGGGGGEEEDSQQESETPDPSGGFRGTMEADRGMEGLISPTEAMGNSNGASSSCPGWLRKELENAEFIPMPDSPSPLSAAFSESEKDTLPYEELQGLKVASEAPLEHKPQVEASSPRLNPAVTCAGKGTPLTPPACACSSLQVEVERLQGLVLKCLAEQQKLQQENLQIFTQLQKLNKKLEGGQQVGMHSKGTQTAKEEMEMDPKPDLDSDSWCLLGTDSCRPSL
# [11] = target: T4, Serine/threonine-protein kinase Nek9 (Homo sapiens); settings: at 1 µM
# [12] = target: Serine/threonine-protein kinase PLK1 (Homo sapiens) (UniProt P53350); settings: at 0.1 µM
# Sequence of Serine/threonine-protein kinase PLK1 (Homo sapiens) (P53350 whole entry): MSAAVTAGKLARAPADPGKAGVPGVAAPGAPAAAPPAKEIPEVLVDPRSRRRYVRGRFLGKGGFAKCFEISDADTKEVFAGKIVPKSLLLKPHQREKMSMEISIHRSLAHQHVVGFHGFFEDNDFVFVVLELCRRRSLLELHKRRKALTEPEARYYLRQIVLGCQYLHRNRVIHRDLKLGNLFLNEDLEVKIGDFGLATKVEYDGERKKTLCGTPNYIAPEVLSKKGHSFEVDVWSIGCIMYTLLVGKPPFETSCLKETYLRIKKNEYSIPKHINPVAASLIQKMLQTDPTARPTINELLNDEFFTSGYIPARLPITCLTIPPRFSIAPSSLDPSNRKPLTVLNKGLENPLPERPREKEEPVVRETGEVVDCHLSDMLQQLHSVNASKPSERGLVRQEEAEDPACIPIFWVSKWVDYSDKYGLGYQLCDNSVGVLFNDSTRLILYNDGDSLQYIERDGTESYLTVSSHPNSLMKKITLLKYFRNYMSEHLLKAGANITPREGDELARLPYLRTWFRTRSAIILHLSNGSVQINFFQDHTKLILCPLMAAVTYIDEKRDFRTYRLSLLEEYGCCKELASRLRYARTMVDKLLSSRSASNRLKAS
# [13] = target: Serine/threonine-protein kinase PLK1 (Homo sapiens) (UniProt P53350); settings: at 1 µM
# [14] = target: T5, Dual specificity protein kinase TTK (Homo sapiens) (UniProt P33981); settings: at 0.1 µM
# T5 sequence (whole entry): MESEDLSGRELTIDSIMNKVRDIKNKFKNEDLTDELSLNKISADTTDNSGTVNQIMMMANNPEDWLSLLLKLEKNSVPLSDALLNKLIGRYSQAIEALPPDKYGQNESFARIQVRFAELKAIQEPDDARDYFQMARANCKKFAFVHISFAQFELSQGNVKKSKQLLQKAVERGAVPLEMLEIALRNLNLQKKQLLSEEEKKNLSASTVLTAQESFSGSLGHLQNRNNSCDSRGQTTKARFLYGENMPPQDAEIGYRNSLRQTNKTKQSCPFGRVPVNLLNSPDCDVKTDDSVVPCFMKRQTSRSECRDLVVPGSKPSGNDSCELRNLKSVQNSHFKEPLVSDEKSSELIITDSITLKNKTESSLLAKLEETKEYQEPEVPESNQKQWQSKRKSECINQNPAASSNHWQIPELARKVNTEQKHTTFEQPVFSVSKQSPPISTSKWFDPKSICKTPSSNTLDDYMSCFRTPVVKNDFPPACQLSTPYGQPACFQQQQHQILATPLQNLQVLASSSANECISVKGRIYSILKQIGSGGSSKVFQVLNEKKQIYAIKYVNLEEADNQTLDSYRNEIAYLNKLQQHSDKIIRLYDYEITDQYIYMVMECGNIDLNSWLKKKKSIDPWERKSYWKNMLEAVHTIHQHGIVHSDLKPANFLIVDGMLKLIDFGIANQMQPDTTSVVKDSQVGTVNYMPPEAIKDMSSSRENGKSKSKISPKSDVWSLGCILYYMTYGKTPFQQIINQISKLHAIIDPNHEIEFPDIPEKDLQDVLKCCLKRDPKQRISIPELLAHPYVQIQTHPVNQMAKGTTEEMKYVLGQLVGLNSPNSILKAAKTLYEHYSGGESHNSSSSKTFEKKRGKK
# [15] = system: T6, Receptor-type tyrosine-protein kinase FLT3 (Homo sapiens), P36888 [D835Y]; settings: at 1 µM
# T6 sequence (whole entry): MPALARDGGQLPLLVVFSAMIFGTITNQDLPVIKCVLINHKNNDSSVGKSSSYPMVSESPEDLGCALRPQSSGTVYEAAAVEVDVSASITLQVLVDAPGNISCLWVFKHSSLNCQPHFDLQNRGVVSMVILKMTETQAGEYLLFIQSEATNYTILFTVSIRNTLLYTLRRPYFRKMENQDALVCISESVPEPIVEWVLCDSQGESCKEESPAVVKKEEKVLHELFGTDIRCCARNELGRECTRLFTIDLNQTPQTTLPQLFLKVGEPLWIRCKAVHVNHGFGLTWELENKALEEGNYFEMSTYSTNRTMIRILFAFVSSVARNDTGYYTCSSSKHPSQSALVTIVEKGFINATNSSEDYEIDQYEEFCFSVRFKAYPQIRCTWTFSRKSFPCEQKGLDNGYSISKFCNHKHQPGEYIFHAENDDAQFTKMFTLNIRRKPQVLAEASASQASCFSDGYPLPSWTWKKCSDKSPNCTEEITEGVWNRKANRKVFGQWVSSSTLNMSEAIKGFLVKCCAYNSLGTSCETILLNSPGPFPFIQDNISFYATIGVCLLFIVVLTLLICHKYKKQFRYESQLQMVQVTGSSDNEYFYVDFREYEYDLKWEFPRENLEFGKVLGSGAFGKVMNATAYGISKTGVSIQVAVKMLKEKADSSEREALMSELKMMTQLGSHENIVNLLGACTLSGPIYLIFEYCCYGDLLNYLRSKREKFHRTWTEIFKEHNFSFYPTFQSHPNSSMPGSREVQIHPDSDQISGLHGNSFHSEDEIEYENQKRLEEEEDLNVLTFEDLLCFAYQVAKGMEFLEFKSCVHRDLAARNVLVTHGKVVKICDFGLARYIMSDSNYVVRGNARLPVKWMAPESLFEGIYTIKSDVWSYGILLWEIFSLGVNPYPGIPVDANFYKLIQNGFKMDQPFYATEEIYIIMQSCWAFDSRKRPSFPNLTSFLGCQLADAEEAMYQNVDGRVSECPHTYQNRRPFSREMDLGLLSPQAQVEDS
# [16] = target: Vascular endothelial growth factor receptor 3 (Homo sapiens) (UniProt P35916); settings: at 0.1 µM
# Sequence of Vascular endothelial growth factor receptor 3 (Homo sapiens) (P35916 whole entry): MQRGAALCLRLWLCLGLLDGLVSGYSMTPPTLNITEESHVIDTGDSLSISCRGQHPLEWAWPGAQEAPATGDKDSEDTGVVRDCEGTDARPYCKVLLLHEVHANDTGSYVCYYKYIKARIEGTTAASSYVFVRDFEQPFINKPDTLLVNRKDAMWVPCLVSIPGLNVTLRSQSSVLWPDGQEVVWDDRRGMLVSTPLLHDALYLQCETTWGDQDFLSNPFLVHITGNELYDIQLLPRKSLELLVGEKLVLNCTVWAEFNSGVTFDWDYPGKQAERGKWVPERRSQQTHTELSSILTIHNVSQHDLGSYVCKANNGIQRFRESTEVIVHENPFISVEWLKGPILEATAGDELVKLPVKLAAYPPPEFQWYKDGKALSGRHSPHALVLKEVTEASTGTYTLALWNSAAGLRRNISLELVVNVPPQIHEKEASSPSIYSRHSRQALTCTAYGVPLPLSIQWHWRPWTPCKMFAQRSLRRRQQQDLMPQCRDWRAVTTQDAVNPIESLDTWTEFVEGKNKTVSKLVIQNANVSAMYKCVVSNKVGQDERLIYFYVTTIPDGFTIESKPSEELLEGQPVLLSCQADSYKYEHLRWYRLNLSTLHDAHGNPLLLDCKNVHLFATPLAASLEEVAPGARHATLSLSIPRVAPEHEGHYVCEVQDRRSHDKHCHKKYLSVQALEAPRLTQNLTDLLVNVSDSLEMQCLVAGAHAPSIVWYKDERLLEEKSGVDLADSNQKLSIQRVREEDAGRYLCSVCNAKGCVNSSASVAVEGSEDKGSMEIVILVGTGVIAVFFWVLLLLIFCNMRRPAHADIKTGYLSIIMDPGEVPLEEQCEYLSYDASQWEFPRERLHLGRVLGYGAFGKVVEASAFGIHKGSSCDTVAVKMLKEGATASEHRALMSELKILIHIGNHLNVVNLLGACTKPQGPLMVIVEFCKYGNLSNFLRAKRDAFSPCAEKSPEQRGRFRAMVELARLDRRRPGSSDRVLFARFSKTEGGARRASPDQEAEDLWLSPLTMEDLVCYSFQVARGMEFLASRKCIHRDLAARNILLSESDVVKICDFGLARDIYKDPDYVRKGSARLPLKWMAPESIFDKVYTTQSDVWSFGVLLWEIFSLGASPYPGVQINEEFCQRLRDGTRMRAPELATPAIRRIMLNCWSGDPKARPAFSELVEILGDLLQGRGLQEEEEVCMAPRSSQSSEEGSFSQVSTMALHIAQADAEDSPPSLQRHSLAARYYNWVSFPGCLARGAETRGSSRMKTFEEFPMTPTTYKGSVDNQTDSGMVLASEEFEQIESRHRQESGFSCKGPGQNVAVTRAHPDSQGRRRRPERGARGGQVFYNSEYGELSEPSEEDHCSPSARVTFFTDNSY
# [17] = target: Vascular endothelial growth factor receptor 3 (Homo sapiens) (UniProt P35916); settings: at 1 µM
# [18] = target: Macrophage colony-stimulating factor 1 receptor (Homo sapiens) (UniProt P07333); settings: at 0.1 µM
# Sequence of Macrophage colony-stimulating factor 1 receptor (Homo sapiens) (P07333 whole entry): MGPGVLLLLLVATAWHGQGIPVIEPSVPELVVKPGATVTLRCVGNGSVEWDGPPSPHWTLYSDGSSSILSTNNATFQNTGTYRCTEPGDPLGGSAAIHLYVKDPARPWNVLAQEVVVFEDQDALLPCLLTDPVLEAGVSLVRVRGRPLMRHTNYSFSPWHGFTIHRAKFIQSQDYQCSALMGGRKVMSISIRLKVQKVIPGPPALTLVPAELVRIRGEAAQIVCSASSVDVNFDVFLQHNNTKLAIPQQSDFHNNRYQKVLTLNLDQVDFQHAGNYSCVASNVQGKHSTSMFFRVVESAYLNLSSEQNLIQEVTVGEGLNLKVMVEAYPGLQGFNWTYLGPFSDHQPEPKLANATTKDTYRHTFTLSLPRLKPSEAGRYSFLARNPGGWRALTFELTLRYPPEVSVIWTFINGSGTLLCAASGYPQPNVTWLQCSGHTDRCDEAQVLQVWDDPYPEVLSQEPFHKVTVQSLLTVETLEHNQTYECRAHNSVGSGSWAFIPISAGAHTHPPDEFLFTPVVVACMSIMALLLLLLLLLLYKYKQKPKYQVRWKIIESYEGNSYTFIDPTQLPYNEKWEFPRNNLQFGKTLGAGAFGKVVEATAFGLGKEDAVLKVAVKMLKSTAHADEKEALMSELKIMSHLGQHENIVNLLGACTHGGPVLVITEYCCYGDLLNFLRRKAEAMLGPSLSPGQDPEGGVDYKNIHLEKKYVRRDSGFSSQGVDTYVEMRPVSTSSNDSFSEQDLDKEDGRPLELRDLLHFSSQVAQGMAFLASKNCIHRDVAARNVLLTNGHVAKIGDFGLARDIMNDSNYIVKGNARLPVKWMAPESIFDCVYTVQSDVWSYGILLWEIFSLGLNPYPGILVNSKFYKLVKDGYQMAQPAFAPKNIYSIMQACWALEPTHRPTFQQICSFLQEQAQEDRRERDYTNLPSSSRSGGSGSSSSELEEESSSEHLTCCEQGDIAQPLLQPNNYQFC
# [19] = target: Macrophage colony-stimulating factor 1 receptor (Homo sapiens) (UniProt P07333); settings: at 1 µM
# [20] = target: Tyrosine-protein kinase Fyn (Homo sapiens) (UniProt P06241); settings: at 0.1 µM
# Sequence of Tyrosine-protein kinase Fyn (Homo sapiens) (P06241 2-537 limits assumed): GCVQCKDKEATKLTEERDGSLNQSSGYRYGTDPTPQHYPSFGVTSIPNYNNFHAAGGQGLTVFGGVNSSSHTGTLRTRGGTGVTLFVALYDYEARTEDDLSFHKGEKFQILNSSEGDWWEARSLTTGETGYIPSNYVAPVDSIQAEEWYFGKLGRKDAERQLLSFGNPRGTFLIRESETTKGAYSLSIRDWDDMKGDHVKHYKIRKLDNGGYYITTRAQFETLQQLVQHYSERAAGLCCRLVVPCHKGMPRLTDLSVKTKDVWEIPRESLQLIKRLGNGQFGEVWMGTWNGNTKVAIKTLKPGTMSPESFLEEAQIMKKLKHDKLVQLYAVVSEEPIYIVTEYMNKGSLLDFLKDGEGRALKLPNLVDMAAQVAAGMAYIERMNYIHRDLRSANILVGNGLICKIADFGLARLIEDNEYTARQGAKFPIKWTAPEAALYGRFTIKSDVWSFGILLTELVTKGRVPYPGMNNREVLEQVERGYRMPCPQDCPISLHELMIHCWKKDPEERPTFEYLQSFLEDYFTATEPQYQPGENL
SMILES,inhibition [1] [%],inhibition [2] [%],inhibition [3] [%],inhibition [4] [%],inhibition [5] [%],inhibition [6] [%],inhibition [7] [%],inhibition [8] [%],inhibition [9] [%],inhibition [10] [%],inhibition [11] [%],inhibition [12] [%],inhibition [13] [%],inhibition [14] [%],inhibition [15] [%],inhibition [16] [%],inhibition [17] [%],inhibition [18] [%],inhibition [19] [%],inhibition [20] [%]
CCCN(CCS(C)(=O)=O)Cc1ccc(-c2ccc3ncnc(Nc4ccc(OCc5cccc(F)c5)c(Cl)c4)c3c2)o1,1.08,2.4,2.96,3.32,3.71,-0.2,0.97,3.69,3.24,6.94,4.13,1.28,1.62,2.14,0.99,-1.86,-0.27,0.78,1,1.13
COc1ccc2c(-c3ccnc(Nc4cccc(OC(F)(F)F)c4)n3)cnn2n1,26.7,3.61,6.35,5.13,4.77,3.21,4.5,3.37,4.57,5.79,10.2,3.05,3.9,5.81,15.6,4.15,5.87,7.22,33.3,2.72
